Screening results deposited in PubChem BioAssay by The Scripps Research Institute Molecular Screening Center.
Only some compounds are listed: those with a hit (about 3.4% of all), similar ones and a draw of the others.
FBW7 act: activators of human E3 ligase FBW7; AlphaScreen FBW7–phospho-cyclin E peptide binding, activator screen; normalized activity (activation), % at 26.1 µM; AID 1259310; Q969H0; 650,000 tested, 0.13% active; in the data active = normalized activity above about 1.9%;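 note: purified mutant Fbw7 with reduced substrate affinity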
MITF inh: inhibitors of human MITF | O75030 | AlphaScreen MITF homodimerization, bead proximity signal | inhibition, % at 2.6 µM | 650,000 tested, 0.91% active | AID 1259374; in the data active = inhibition above about 50%
GPR151 activ: activators of human GPR151 | Q8TDV0 | PathHunter beta-arrestin GPR151 cells, luminescence | activation, % at 11.2 µM | 650,000 tested, 1% active; in the data active = activation above about 4.9%
Target sequence (Q8TDV0 whole entry, looked up): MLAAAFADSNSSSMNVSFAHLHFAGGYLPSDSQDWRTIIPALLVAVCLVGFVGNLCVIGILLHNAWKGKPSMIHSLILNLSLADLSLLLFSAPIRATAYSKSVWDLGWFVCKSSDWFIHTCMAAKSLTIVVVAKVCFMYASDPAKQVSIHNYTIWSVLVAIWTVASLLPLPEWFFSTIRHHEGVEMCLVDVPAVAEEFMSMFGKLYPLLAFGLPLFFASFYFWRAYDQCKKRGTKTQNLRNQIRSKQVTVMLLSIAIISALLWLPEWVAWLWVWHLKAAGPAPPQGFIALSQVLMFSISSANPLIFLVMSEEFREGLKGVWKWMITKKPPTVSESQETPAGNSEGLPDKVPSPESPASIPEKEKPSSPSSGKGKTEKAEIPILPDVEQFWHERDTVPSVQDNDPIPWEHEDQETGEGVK
TEAD-YAP block: TEAD-YAP interaction inhibition | HEK-TIYL cells, TEAD-Gal4/YAP UAS-luciferase luminescence | inhibition, % at 9.12 µM | 640,000 tested, 1.4% active; in the data active = inhibition above about 32%
GPR151 confirm: confirmation of human GPR151 activators; activation, % at 11.2 µM; 6,700 tested, under 10 active; shares compounds with GPR151 activ; GPR151 PathHunter beta-arrestin cells, luminescence, 90 min; % of EA-reagent control over plate median;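 active = mean percent activation across replicates above the confirmation screen cutoff of 4.91%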
GPR119 counter: counter-screen for GPR151 activators: effect on human GPR119 | activation, % at 11.2 µM | shares compounds with GPR151 activ | 6,700 tested, 0.3% active | GPR119 PathHunter beta-arrestin cells, luminescence, 90 min; 0 = compound-well median, 100 = enzyme-acceptor control;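 active = mean percent activation in the counterscreen above 29.09%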;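 note: counterscreen on off-target GPR119 to flag nonselective hits from the GPR151 activator screen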
A number is an active result; - = inactive; . = no result shown.

SMILES	FBW7 act	MITF inh	GPR151 activ	TEAD-YAP block	GPR151 confirm	GPR119 counter
CC(=O)/C=C/c1ccc(OC(F)F)cc1	-	-	6.0	-	-	-
COc1cccc2cc(-c3csc(NC(=O)CCC(=O)N4CCC(C(N)=O)CC4)n3)c(=O)oc12	-	-	5.2	-	-	-
COc1ccc(CCn2c(=O)c(C#N)cc3c(=O)n4cccc(C)c4nc32)cc1OC	-	-	7.4	-	-	-
COc1ccc(C2CC(c3c(-c4ccccc4)c4cc(Br)ccc4[nH]c3=O)=NO2)cc1 (centres undefined)	-	-	8.4	-	-	-
c1ccc(N2CCN(Cc3cccc4ccccc34)CC2)nc1	-	-	-	-	.	.
Cc1ccc(CNC(=O)c2cc3c(=O)[nH]c4ccccc4c3n2C)o1	-	-	-	-	.	.
O=c1cc(-c2ccc3c(c2)OCCO3)oc2ccc([N+](=O)[O-])cc12	-	-	-	-	.	.
COc1ccc(-c2nc(C)c(CCNC(=O)c3cccc(OC)c3)s2)cc1	-	-	-	-	.	.
CC1CCCC(N2CCN(c3ccc([N+](=O)[O-])cc3)CC2)C1 (centres undefined)	-	-	-	-	.	.
O=C(O)c1cc(C2COc3ccccc3O2)nc2ccc(-c3cn[nH]c3)cc12 (centres undefined)	-	-	13	-	-	-
Cc1ccc(C(=O)Nc2ccc([N+](=O)[O-])cc2N)cc1	-	-	-	-	.	.
Cc1cc(CNC2CCN(Cc3ccccc3)CC2)c(C)n1CC(C)C	-	-	6.8	-	-	-
O=[N+]([O-])c1cccc(Cl)c1CSc1nnnn1-c1cccc2ccccc12	-	-	-	-	.	.
Cc1cccc(COc2ccc(C=O)cc2)c1	-	-	-	-	.	.
C/C(=N\NC(=O)c1ccc(F)cc1)c1ccc([N+](=O)[O-])cc1	-	-	8.1	-	-	-
CN1C(=O)/C(=C2\SC(=S)N(c3ccc(CC(=O)O)cc3)C2=O)c2ccccc21	-	-	6.9	-	-	-
CCSC1=C(C#N)C(c2ccc(Cl)cc2)CC(=O)N1 (centres undefined)	-	-	-	-	.	.
COc1cccc(C(=O)COC(=O)c2ccc3c(c2)C(=O)N(c2ccccc2)C3=O)c1	-	-	-	-	.	.
Cc1ccc(/C=N/NC(=O)c2ccccc2O)c(O)c1	-	-	-	-	.	.
N#CC1=C(N)Oc2cc(N)ccc2C1c1cccnc1 (centres undefined)	-	-	-	-	.	.
N#Cc1ccc(C(=O)Nc2nnc(-c3ccccn3)o2)cc1	-	-	-	-	.	.
CCN(CC)CCCCNc1ncc2cc(-c3cc(OC)cc(OC)c3)c(NC(=O)NC(C)(C)C)nc2n1	.	-	5.3	.	-	-
CCN(CC)c1ccc(/C=C2/NC(=O)N(Cc3ccccc3F)C2=O)c(OC)c1	-	-	-	-	.	.
CC(C)CNC(=O)COC(=O)c1ccc(O)cc1	-	-	-	-	.	.
COc1sc(SC)cc1/C=N/NC(=O)C(NC(=O)c1ccccc1)=C(C)C	-	-	-	-	.	.
SMILES	FBW7 act	MITF inh	GPR151 activ	TEAD-YAP block	GPR151 confirm	GPR119 counter
COc1ccc(C(=O)Nn2c(C3CC3)nc3cc(OC)c(OC)cc3c2=O)c(OC)c1	-	-	5.9	-	-	-
Cc1cc(Nc2ccc3c(c2)OCO3)nc(Nc2ccc(N3CCOCC3)cc2)n1	-	-	10.0	92.7	-	71.2
CC(C)N(CCNC(=O)c1cccc(-c2ccc3c(ccn3C)c2)n1)C(C)C	2.2	-	12	-	-	-
Cc1ccc(-n2c3c(cc(C(=O)NCC4CCCO4)c2=O)C(=O)CC(C)(C)C3)cc1 (centres undefined)	-	-	11	-	-	-
COc1cccc(C2(CC(=O)N3CCN(C)C(C)C3)CC(=O)N(CCN(C)C)C2=O)c1 (centres undefined)	-	-	-	-	.	.
N#Cc1c(NC(=O)COC(=O)/C=C/c2ccc([N+](=O)[O-])cc2)sc2c1CCCC2	-	-	-	-	.	.
CCn1c(=O)c2c(nc3n(C)c(C)cn23)n(C)c1=O	-	-	8.0	-	-	-
COc1ccc(NC(=O)N2CCN(C/C=C/c3ccccc3)CC2)cc1OC	-	-	14.4	-	-	-
COc1ccc(C2CC(=O)C3=C(C2)NC(C)=C(C(=O)OC2CCCCC2)C3c2cc(OC)c(OC)c(OC)c2)cc1 (centres undefined)	-	-	-	-	.	.
COc1ccc(CCNC(=O)c2[nH]c(C)c(C(C)=O)c2C)cc1OC	-	-	-	-	.	.
CCOC1OC(=O)C(Cl)=C1Nc1cccc(C)c1 (centres undefined)	-	-	5.0	-	-	-
CCS(=O)(=O)N1CCN=C1SCc1ccccc1	-	-	5.6	-	-	-
COc1ccc(N2C(=O)CC(NC34CC5CC(CC(C5)C3)C4)C2=O)cc1 (centres undefined)	-	-	5.5	-	-	-
COC(=O)CN(c1ccc2c(c1)OCO2)S(=O)(=O)c1c(C)[nH]c(=O)[nH]c1=O	-	-	5.3	-	-	-
Cc1sc2nc(SCc3ccccc3)[nH]c(=O)c2c1C	-	-	-	-	.	.
COc1ccc(C(=O)C2CCCN(S(=O)(=O)c3c(C)nn(C)c3Cl)C2)c(C)c1 (centres undefined)	-	-	-	-	.	.
Cc1nc(N2CCOCC2)c2oc3ccccc3c2n1	-	-	7.4	-	-	-
COc1ccccc1-c1nnc(NC(=O)c2ccc([N+](=O)[O-])s2)o1	-	-	14.6	-	-	-
NS(=O)(=O)c1ccc(CCNC(=O)CSc2nc3ccccc3c(=O)n2C2CC2)cc1	-	-	-	-	.	.
CC(=O)N1CCN(Cc2ccc(Br)s2)CC1	-	-	-	-	.	.
Cc1nn(C)c(C)c1-c1nc(NCCN2CCOCC2)c2ncn(-c3ccccc3)c2n1	-	-	-	-	.	.
CN(Cc1nccs1)C(=O)CN1Cc2ccccc2OC(c2ccccc2F)C1 (centres undefined)	-	-	6.6	-	-	-
COc1ccc(CC(=O)Nc2cc(Cl)ccc2C(=O)O)cc1	-	-	5.6	-	-	-
CCOc1ccc(C(=O)Nc2ccccc2N2CCN(C)CC2)cc1[N+](=O)[O-]	-	-	-	-	.	.
COc1cc(CN2CCN(C(=O)c3ccco3)CC2)cc(OC)c1OC	-	-	-	-	.	.
SMILES	FBW7 act	MITF inh	GPR151 activ	TEAD-YAP block	GPR151 confirm	GPR119 counter
Cc1ccc(NC(=O)COC(=O)CCc2ccco2)cc1C	-	-	6.3	-	-	-
COc1ccc(-n2c(C)c(C(=O)O)c3cc(OC)c4ccccc4c32)cc1	-	-	4.9	-	-	-
Cc1ccc(OCC(=O)OCC(=O)c2ccccc2)cc1C	-	-	10	-	-	-
O=C(N/N=C/c1ccc(O)cc1)c1cccc(O)c1	-	-	-	-	.	.
NC(=O)c1ccccc1NC(=O)c1cccs1	-	-	-	-	.	.
Cc1ccc(NC(=O)c2cnccn2)c(Br)c1	-	-	6.4	-	-	-
CCC(=O)Nc1ccc(NC(=O)CSc2nc3c(c(=O)n(C)c(=O)n3C)n2C)cc1	-	-	15	-	-	-
